Hits are enriched below; roughly 10% of the tested compounds scored in any of these assays.
HEK cytotox: kills HEK 293 cells; Potency, µM (top dose mostly 115 µM), inactives show at the top dose activity change, negative = cytotoxicity, hits mostly inhibitors; HEK 293 viability, ATP luminescence (CellTiter-Glo), 48-72 h; 6.6% of 94,000 active; AID 1345083; also: % is scaled to controls: 0 for no effect and ±100 for the full control effect; nearly all actives have a fitted effect of over 60% in size
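Cytotoxicity was scored by loss of ATP-coupled luminescence (CellTiter-Glo) in HEK 293 cells. Compound treatment ran 48 or 72 hr at 37 degree Celsius, 5% CO2, 95% humidity.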
NPR1 antag: blocks ANP-stimulated signaling of human Npr1 receptor; P16066; 1.6% of 76,000 active; Potency, µM (doses to about 46.3 µM), for inactives: at the top dose activity change, negative = inhibition, actives largely listed as inhibitors; AID 1347048; HEK293 hNpr1 GloSensor cGMP, ANP-stimulated luminescence; calls by dose curve; also: % is scaled to controls: 0 for no effect and ±100 for the full control effect; nearly all actives have a fitted effect of over 60% in size
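HEK293 cells stably expressing human Npr1 and cGMP GloSensor pGS-40F, loaded 2 h with 2% GloSensor reagent, given compound 30 min at room temperature. Luminescence read before and 20 min after 0.1 nM hNppA.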
FLuc inh-1: Photinus pyralis luciferase inhibition; purified P. pyralis luciferase, luminescence, biochemical; Potency, µM (series often up to 115 µM), most hits filed as inhibitors; 2.5% of 76,000 active; also: % is scaled to controls: 0 for no effect and ±100 for the full control effect; nearly all actives have a fitted effect of over 65% in size
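Luminescence read by CCD imager after adding enzyme (10nM final) to wells holding compound, titrated in qHTS. Substrates 10uM each D-luciferin and ATP; buffer 50mM Tris acetate pH 7.5, 10mM Mg acetate, Tween-20, BSA.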
NIH3T3 tox: cytotoxic compounds in NIH 3T3 cells | NIH 3T3 viability, CellTiter-Glo ATP luminescence, 48-72 h | Potency, µM (highest dose often 96.7 µM), without a hit: at the highest dose activity change, negative = cytotoxicity, most hits filed as inhibitors | 4.3% of 94,000 active; also: % is scaled to controls: 0 for no effect and ±100 for the full control effect; nearly all actives have a fitted effect of over 55% in size
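Luminescent ATP readout (CellTiter-Glo, 10 min RT) after 48 or 72 hr compound exposure of NIH 3T3 cells seeded at 400 cells/well in 1536-well format; quantitative HTS.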
GPT2 inh: inhibitors of human GPT2 alanine aminotransferase; Q8TD30; 0.25% of 100,000 active; Recombinant GPT2, coupled pyruvate oxidase/HRP Amplex Red fluorescence; Potency, µM (top dose mostly 57.7 µM), for the others: at the top dose activity change, negative = inhibition, hits mostly inhibitors; also: % is scaled to controls: 0 for no effect and ±100 for the full control effect; nearly all actives have a fitted effect of over 60% in size
Target sequence (Q8TD30 whole entry, looked up): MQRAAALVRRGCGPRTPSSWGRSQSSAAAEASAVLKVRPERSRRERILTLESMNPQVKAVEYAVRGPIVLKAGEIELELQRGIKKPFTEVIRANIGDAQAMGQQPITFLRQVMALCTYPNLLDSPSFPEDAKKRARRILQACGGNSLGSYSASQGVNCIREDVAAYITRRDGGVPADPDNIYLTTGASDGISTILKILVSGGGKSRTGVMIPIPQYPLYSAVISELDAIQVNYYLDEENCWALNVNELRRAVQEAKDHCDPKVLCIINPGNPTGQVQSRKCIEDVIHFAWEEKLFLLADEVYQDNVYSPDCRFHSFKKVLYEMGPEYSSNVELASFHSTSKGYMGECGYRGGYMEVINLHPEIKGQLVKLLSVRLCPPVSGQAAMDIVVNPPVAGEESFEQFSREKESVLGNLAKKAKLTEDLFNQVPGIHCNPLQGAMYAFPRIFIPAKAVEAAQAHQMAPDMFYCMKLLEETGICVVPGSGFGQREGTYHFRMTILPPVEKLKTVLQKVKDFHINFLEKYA
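Fluorescence read-out: pyruvate from GPT2 turnover coupled to pyruvate oxidase, HRP and Amplex Red (0.2mM ThPP, 0.2U/mL PO and HRP, 50uM Amplex final). Substrates 250uM a-KG, 2mM L-alanine; enzyme 10ng/uL; 30 min RT.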
FLuc SDR -ATP: binders stabilizing firefly luciferase, without ATP; Purified FLuc-C-HiBiT, Nano-Glo HiBiT luminescence, no ATP; 7.8% of 1,300 active; shares compounds with FLuc inh-1; Potency, µM (highest dose often 32.7 µM), inactives show at the highest dose activation (signal gain), usual class: activators; also: nearly all actives have a fitted effect of over 55% in size
FLuc SDR ATP: binders stabilizing firefly luciferase, plus ATP | shares compounds with FLuc inh-1 | Potency, µM (series often up to 32.7 µM), inactives show at the top dose activation (gain of signal), most hits filed as activators | purified FLuc-C-HiBiT + ATP, HiBiT complementation luminescence | 8.7% of 1,300 active;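 also: signal reports ligand binding via conformational change of the enzyme rather than luciferase catalysis; % of control where 0% means no effect; nearly all actives have a fitted effect of over 55% in size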
FLuc inh-2: inhibitors of firefly luciferase enzymatic activity; AID 1963320; purified FLuc-C-HiBiT enzyme, luciferin luminescence; shares compounds with FLuc inh-1; Potency, µM (titrated, usually from 32.7 µM), for the others: at the top dose activity change, negative = inhibition, actives largely listed as inhibitors; 42% of 1,300 active; also: % is scaled to controls: 0 for no effect and ±100 for the full control effect; nearly all actives have a fitted effect of over 70% in size
An asterisk follows results filed as active; i = inactive; u = inconclusive; x = not tested or not shown; [ ] = remark or other dose. Unless noted, calls follow the shape of the dose curve; as a rule, active = well fitted curve in the direction sought with a large enough effect; inconclusive = small, poorly fitted or top-dose-only effect, or another doubt; inactive = no such curve, though single readings can be large; an effect the other way counts as inactive or inconclusive. Potency is read from the fitted curve at half-maximal effect.

SMILES	HEK cytotox	NPR1 antag	FLuc inh-1	NIH3T3 tox	GPT2 inh	others
CCOC(=O)N1CCc2c(sc(NCc3ccc(OCC)cc3)c2C(=O)Nc2ccc(OC)cc2OC)C1	x	x	x	x	x	FLuc SDR -ATP=13%;FLuc SDR ATP=u;FLuc inh-2=3.9µM*
Clc1cccc(-n2ncc3c(N4CCCCC4)ncnc32)c1	x	x	x	x	x	FLuc SDR -ATP=6.2µM*;FLuc SDR ATP=u;FLuc inh-2=0.99µM*
Cc1cccc(-c2cccc(CN3CCC(NC(=O)C4CC4)CC3)c2)c1	u	x	x	u	i
CCOc1ccccc1C1NC(=O)N(CC(=O)NCc2ccccc2Cl)C2=C1C(=O)OC2 (centres undefined)	u	-6%	i	u	-32%
COc1ccc(C(=O)NCCC2CCN(C(=O)Nc3cc(F)cc(F)c3)CC2)cc1	u	-26%	6.3µM*	-30%	4%	FLuc SDR -ATP=u;FLuc SDR ATP=15%;FLuc inh-2=u
Cc1cccc(NC(=O)c2ccc(-c3ccccc3)s2)c1	x	x	x	x	x	FLuc SDR -ATP=25%;FLuc SDR ATP=17%;FLuc inh-2=2.8µM*
CC1(C)[C@H]2CC[C@@H](CNC(=O)c3cccc(Br)c3)[C@@H]1C2	100µM*	-2%[70.6 µM]	i	u	0%[88.5 µM]
C=CCNC(=O)c1cccc2c(C)nnn12	-15%[230 µM]	-15%[70.6 µM]	14µM*	-13%[174 µM]	u	FLuc SDR -ATP=11%[65.7 µM];FLuc SDR ATP=14%[65.7 µM];FLuc inh-2=-13%[65.7 µM]
COc1cccc(-c2cn3cc(C(=O)NCc4ccc(Cl)cc4)nc3s2)c1	u	x	x	u	-3%[88.5 µM]
Cc1noc(C)c1Cc1c(C(=O)N2CCC(c3nc(C(=O)N4CCOCC4)c(C)o3)CC2)noc1C	-17%	x	x	-11%	3%
CCS(=O)(=O)N1CCC2(CC1)c1[nH]c3ccccc3c1CCN2C	u	-1%	i	-32%	0%
O=C(O)c1cccc(-c2noc(-c3cccc(C(F)(F)F)c3)n2)c1	x	x	x	x	x	FLuc SDR -ATP=u;FLuc SDR ATP=0.039µM*;FLuc inh-2=0.016µM*
CC(=O)NCCC(=O)N1CCOc2c(O)cc(-c3cccc(Cl)c3)cc2C1	u	4%	i	-29%	1%
Cc1ccc(C(=O)NCCn2cccc2-c2nc(-c3ccc4c(c3)OCO4)no2)cn1	28µM*	-25%	13µM*	u	i	FLuc SDR -ATP=26%;FLuc SDR ATP=17%;FLuc inh-2=u
CC1(C(=O)NCc2ccco2)CN(Cc2ccccc2)Cc2ccc(N3CCOCC3)nc21 (centres undefined)	u	-11%	i	u	-3%
O=C(c1ccc2c(c1)OCO2)N1CCC(N2Cc3cccn3C2=O)CC1	2%	x	x	-15%	i
CCOCC1(C)COc2ccc(C(=O)N(C)Cc3ccccc3)cc2N1 (centres undefined)	u	3%[70.6 µM]	i	u	i
COc1ccc(NC(=O)c2cc3ccccc3o2)c(OC)c1	x	x	x	x	x	FLuc SDR -ATP=19%;FLuc SDR ATP=14%;FLuc inh-2=u
Cc1ccc(-c2cc3c(=O)n(CCNC(=O)c4cccc(Cl)c4)ccn3n2)c(C)c1	u	u	1.6µM*	u	2%	FLuc SDR -ATP=28%;FLuc SDR ATP=u;FLuc inh-2=3.9µM*
CC(C)[C@@H]1CN(C(=O)CCCS(N)(=O)=O)C[C@H]1C(=O)O	0%	-4%	i	i	i
O=C(O)c1cccc2c1CCN2C(=O)c1ccc(F)cc1	-29%	u	1.3µM*	u	-8%	FLuc SDR -ATP=21%;FLuc SDR ATP=1.2µM*;FLuc inh-2=1.8µM*
CCOC(=O)C1CCCN(C(=O)C2CC(c3ccccc3)CN(C(=O)c3cccc(F)c3)C2)C1 (centres undefined)	u	3%	i	u	-7%
COc1cccc(Nc2ncc(-c3ccc(OC)nc3)c3c2OCC3)c1	u	-29%[70.6 µM]	5.6µM*	u	4%[88.5 µM]	FLuc SDR -ATP=14%[49.3 µM];FLuc SDR ATP=10%[49.3 µM];FLuc inh-2=u

Bioassay records: PubChem, National Center for Advancing Translational Sciences (NCATS)
